Screens: PubChem BioAssay, Sanford-Burnham Center for Chemical Genomics
Compounds with a hit are over-represented: about 31% of the library has one in this group of screens.
CYP2C9 inh: blocks human cytochrome P450 2C9; CYP2C9 Supersomes, luciferin-H conversion, luminescence; inhibition, % at 5 µM; hit rate 20% among 96,000;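 active = blocking of liver enzyme CYP2C9 beyond about 50% at 5 µM, limit read from the data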
CYP2C19 inhib: blocks human cytochrome P450 2C19; P33261; inhibition, % at 5 µM; AID 778; hit rate 21% among 96,000; CYP2C19 Supersomes, luciferin-H EGE luminescence, 30 min;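 active = CYP2C19 inhibition above a set limit at 5 µM in the primary screen, cut at about 50% in these data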;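 note: plate controls were negative control wells for no effect and 2.5 mM tranylcypromine positive control for full effect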
CYP2C9 activ: increases human cytochrome P450 2C9 activity | P11712 | recombinant CYP2C9, luciferin-H conversion, luminescence; hits give high values; factor 1 = untreated enzyme, 0 = blocked | activation factor at 5 µM | hit rate 1.4% among 96,000 | AID 1024;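 active = activation factor of 2 or more for CYP2C9 at a 5 µM dose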;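 note: 0 = sulfaphenazole-blocked wells and 1 = vehicle-only wells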
PLAP act: activators of human placental alkaline phosphatase. P05187. purified PLAP enzyme, luminescent substrate read-out; hits give high values. activation fold at 20 µM. hit rate 1.2% among 96,000. AID 696; in the data active = activation fold above about 2
Target sequence (P05187 whole entry, looked up): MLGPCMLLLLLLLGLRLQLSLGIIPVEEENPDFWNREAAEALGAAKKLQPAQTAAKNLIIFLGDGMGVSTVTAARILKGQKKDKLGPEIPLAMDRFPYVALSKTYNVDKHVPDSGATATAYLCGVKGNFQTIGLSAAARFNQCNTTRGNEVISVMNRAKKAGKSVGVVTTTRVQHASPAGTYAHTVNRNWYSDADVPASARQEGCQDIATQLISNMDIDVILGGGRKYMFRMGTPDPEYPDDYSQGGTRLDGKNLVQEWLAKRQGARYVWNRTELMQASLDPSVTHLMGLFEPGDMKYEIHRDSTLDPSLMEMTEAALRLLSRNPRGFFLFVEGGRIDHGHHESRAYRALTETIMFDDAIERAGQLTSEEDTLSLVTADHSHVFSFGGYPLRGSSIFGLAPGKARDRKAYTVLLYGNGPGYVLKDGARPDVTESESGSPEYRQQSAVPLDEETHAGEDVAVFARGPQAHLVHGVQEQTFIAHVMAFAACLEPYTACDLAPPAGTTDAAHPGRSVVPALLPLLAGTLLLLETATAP
CYP2C19 act: increases human CYP2C19 enzyme activity | P33261 | activation factor at 5 µM | 96,000 tested, under 10 active | recombinant CYP2C19, luciferin-H EGE luminescence; hits give high values; 0 = fully inhibited enzyme, 1 = untreated enzyme;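 active = activation factor of at least 2 at 5 µM in the primary screen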;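 note: 0 = wells with 2.5 mM tranylcypromine and 1 = vehicle-only wells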
Active calls of the source: *.

O=C(NCCCn1ccnc1)c1ccc2c(c1)OCCO2 was read as CYP2C9 inh 58*, CYP2C19 inhib 97*, CYP2C9 activ 0.4, PLAP act 1 and CYP2C19 act 0.
For CCOC(=O)COc1ccc(S(=O)(=O)c2ccc(OCC(=O)OCC)cc2)cc1 the results were CYP2C9 inh 42, CYP2C19 inhib 5, CYP2C9 activ 0.6, PLAP act 0.8 and CYP2C19 act 1.
`CC(C)CC(=O)Nc1cccc(-c2nc3ccccc3o2)c1` gave CYP2C9 inh 74*, CYP2C19 inhib 29, CYP2C9 activ 0.3, PLAP act 0.9 and CYP2C19 act 0.7.
Screening Cc1ccc2c(c1)nnn2C1CCN(CC(=O)N2c3ccccc3CC2C)CC1 (configuration not stated) returned CYP2C9 inh -15, CYP2C19 inhib 30, CYP2C9 activ 1.2, PLAP act 1.5 and CYP2C19 act 0.7.
For CCC(CC)C(=O)NCCc1ccc(OC)c(OC)c1 the results were CYP2C9 inh -6, CYP2C19 inhib 5, CYP2C9 activ 1.1, PLAP act 1 and CYP2C19 act 1.
`CCOC(=O)CC(=O)CSc1nc2nc(C)cc(C)n2n1` gave CYP2C9 inh 17, CYP2C19 inhib 19, CYP2C9 activ 0.8, PLAP act 1.4 and CYP2C19 act 0.8.
Screening COc1ccc(C2CC(=O)c3cnc(NC(=O)c4ccccc4)nc3C2)c(OC)c1 (configuration not stated) returned CYP2C9 inh 48, CYP2C19 inhib 47, CYP2C9 activ 0.5, PLAP act 0.8 and CYP2C19 act 0.5.
`Cc1ccc(S(=O)(=O)NC(C(=O)OCC(=O)NC(=O)c2cccn2C)C(C)C)cc1` (configuration not stated) gave CYP2C9 inh 17, CYP2C19 inhib 59*, CYP2C9 activ 0.8, PLAP act 1 and CYP2C19 act 0.4.
Cc1cc(N2CCN(C(=O)c3ccco3)CC2)n2nc(C)c(-c3ccccc3)c2n1 was read as CYP2C9 inh 45, CYP2C19 inhib 46, CYP2C9 activ 0.6, PLAP act 1.9 and CYP2C19 act 0.5.
`COc1cc2[nH]c(=O)n(Cc3ccc(C(=O)NCC4CCCO4)cc3)c(=O)c2cc1OC` (configuration not stated) gave CYP2C9 inh 18, CYP2C19 inhib 5, CYP2C9 activ 0.8, PLAP act 1 and CYP2C19 act 0.9.
Screening O=C(NCc1cn2ccccc2n1)c1ccc2c(c1)OCO2 returned CYP2C9 inh 11, CYP2C19 inhib 2, CYP2C9 activ 0.9, PLAP act 0.9 and CYP2C19 act 1.
`CCOC(=O)C1=C(C)NC(C)=C(C(=O)OCC)C1c1cc2ccc(C)cc2[nH]c1=O` gave CYP2C9 inh 54*, CYP2C19 inhib 25, CYP2C9 activ 0.5, PLAP act 1.5 and CYP2C19 act 0.7.
`CSc1nc2ccccc2n1CC(=O)Nc1cc(C(F)(F)F)ccc1N1CCOCC1` gave CYP2C9 inh 97*, CYP2C19 inhib 87*, CYP2C9 activ 0, PLAP act 1.6 and CYP2C19 act 0.1.
For CCOc1ccccc1N1CCN(S(=O)(=O)c2cccc3nsnc23)CC1 the results were CYP2C9 inh 70*, CYP2C19 inhib 94*, CYP2C9 activ 0.3, PLAP act 1 and CYP2C19 act 0.1.
For Cc1ccc(C)n1-c1ccc(C(=O)NCC2CCCO2)cc1 (configuration not stated) the results were CYP2C9 inh 18, CYP2C19 inhib 58*, CYP2C9 activ 0.8, PLAP act 1.6 and CYP2C19 act 0.4.
`O=C(CSc1nncn1-c1ccccc1)NCc1cccs1` gave CYP2C9 inh 13, CYP2C19 inhib 27, CYP2C9 activ 0.9, PLAP act 0.7 and CYP2C19 act 0.7.
Screening O=C(NCc1ccc2c(c1)OCO2)c1ccc(CS(=O)(=O)c2ccc(Br)cc2)o1 returned CYP2C9 inh 95*, CYP2C19 inhib 55*, CYP2C9 activ 0.1, PLAP act 0.9 and CYP2C19 act 0.5.
CN(C)S(=O)(=O)N1CCN(CC(O)COc2ccc3cc(Br)ccc3c2)CC1 (configuration not stated) was read as CYP2C9 inh 58*, CYP2C19 inhib 48, CYP2C9 activ 0.4, PLAP act 1.4 and CYP2C19 act 0.5.
`O=S(=O)(c1cccc2cccnc12)N1CCOCC1` gave CYP2C9 inh -301, CYP2C19 inhib 39, CYP2C9 activ 4*, PLAP act 1.1 and CYP2C19 act 0.6.
CCCc1ccc(-c2cc(N)n[nH]2)cc1 was read as CYP2C9 inh -19, CYP2C19 inhib -2, CYP2C9 activ 1.2, PLAP act 1.2 and CYP2C19 act 1.
